# Experimental data taken from publication PMC4336329 (PLoS ONE, 2015).
# Out of some 310,000 compounds screened, about 14,000 (4.5%) showed an effect of 50% or more. The effect is printed as a negative number. Only a selection was taken, and strong results are over-represented in it overall.
# Molecular target: human ether-à-go-go-related gene (hERG) potassium channel (human, UniProt Q12809)
# Test: primary screen, population patch clamp on CHO cells stably expressing hERG; higher = less effect of the substance
# 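Note: peak tail current of the secondary pulse compared with the same well before compound.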
# Sequence of human ether-à-go-go-related gene (hERG) potassium channel (Q12809 whole entry, looked up): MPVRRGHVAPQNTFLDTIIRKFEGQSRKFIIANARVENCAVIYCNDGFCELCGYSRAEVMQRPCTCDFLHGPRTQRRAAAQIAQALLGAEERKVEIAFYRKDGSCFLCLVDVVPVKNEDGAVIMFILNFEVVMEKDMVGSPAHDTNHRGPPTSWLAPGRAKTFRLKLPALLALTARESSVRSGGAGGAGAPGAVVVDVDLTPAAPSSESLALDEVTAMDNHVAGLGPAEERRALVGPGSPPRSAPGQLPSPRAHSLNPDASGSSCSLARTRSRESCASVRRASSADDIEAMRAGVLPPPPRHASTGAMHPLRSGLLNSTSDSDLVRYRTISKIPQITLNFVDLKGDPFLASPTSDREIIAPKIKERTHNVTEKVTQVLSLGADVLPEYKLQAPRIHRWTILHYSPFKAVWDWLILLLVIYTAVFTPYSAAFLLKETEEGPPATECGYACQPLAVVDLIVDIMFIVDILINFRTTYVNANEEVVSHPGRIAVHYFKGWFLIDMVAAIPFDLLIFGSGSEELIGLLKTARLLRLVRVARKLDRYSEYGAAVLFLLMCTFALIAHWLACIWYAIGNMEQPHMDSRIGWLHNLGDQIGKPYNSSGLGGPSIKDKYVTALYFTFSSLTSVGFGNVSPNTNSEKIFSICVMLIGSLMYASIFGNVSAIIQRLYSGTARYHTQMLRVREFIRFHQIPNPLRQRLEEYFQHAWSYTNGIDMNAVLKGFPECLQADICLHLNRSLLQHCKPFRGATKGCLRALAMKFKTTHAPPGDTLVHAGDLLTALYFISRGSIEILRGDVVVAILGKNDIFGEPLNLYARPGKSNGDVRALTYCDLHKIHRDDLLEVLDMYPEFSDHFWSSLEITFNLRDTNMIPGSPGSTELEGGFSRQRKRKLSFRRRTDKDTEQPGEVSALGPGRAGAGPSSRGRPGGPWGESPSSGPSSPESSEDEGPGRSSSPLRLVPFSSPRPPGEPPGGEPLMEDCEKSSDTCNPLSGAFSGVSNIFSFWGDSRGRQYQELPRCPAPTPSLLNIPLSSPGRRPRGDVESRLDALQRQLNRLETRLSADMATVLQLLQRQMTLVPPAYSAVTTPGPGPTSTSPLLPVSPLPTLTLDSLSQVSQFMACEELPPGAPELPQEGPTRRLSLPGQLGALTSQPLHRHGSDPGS
row,Compound,"hERG current change (%, negative = inhibition) at 10uM [%]"
1,CCOC(=O)NCc1ccc2c(c1)OCO2,19.7
2,Cc1ccc2c(CN3CCN(CCO)CC3)cc(=O)oc2c1,-74.9
3,O=C(COC(=O)C1CC(=O)N(c2nc(-c3ccccc3)cs2)C1)c1ccccc1 (stereo not drawn),26.9
4,Cc1cc(C)nc(/N=C(\N)Nc2cccc([N+](=O)[O-])c2)n1,-28.7
5,COC(=O)C1=C(c2ccc(F)cc2OCc2ccccc2)C[C@@H]2CC[C@H]1N2C(=O)NCCO,3.42
6,CCOC(=O)c1cc2ccccc2nc1C,5.32
7,COc1ccccc1N(C)S(=O)(=O)c1ccc(C(=O)NC(C)c2ccccc2)cc1 (stereo not drawn),-43.7
8,COC(=O)c1ccc(CN2CCCC(CO)(Cc3ccccc3F)C2)cc1 (stereo not drawn),-32.7
9,Cc1ccc2cc(S(=O)(=O)NCCC(=O)O)ccc2c1,-2.04
10,COc1ccc(N=C2NC(=O)CS2)c([N+](=O)[O-])c1,11.4
11,Cc1nn(Cc2ccccc2)c(C)c1C(=O)N1CCN(S(=O)(=O)/C=C/c2ccccc2)CC1,-24.8
12,Cc1oc(-c2ccc(Cl)cc2)nc1CS(=O)CC(=O)NCCN1CCCCCC1 (stereo not drawn),-39.4
13,Cc1ccccc1N(CC(=O)NCc1ccco1)C(=O)CNS(=O)(=O)c1ccc(F)cc1,-16
14,CC1C(=O)N(Cc2ccccc2F)c2ccccc2N1C(=O)c1c(F)cccc1F (stereo not drawn),-6.04
15,CCn1cc(C(=O)N2CCc3ccccc32)c(=O)c2cc(S(=O)(=O)N3CC(C)CC(C)C3)ccc21 (stereo not drawn),-43.8
16,CCOC(=O)CC(=O)CSc1ccc2nnc(-c3ccc(F)cc3)n2n1,-23.4
17,CCOc1cc2c(cc1C=O)OC(C)C2 (stereo not drawn),22.1
18,Cc1ccc(C(=O)NCC(c2ccco2)N2CCc3ccccc32)cc1C (stereo not drawn),-60.1
19,COc1cccc(OCC(O)CN2CCN(c3ccc(F)cc3)CC2)c1.Cl (stereo not drawn),-58.6
20,O=C(Nc1cccc2[nH]ncc12)c1ccc(F)cc1,-17.4
21,CCCn1nc(C(=O)NCc2ccc3c(c2)OCO3)c2ccccc2c1=O,1.89
22,COC(=O)c1ccc(NC(=S)N2CCN(C(=O)c3ccco3)CC2)cc1,-4.94

row,Compound,"hERG current change (%, negative = inhibition) at 10uM [%]"
1,Cc1nc2ccccc2n1-c1nc(-c2ccco2)cc(C(F)(F)F)n1,5.46
2,O=C(Nc1cccc2c1CCCC2)c1ccc(Cl)c([N+](=O)[O-])c1,5.81
3,Cc1ccc(C)c(/C=N/NC(=S)NC(C)C)c1,30.3
4,CC(C)OC(=O)/C(C#N)=C/c1cn(Cc2ccccc2)c2ccccc12,-6.73
5,Cc1cc(C)n(CC(O)COc2c(C)cccc2C)n1 (stereo not drawn),-1.28
6,O=C(NCCS(=O)(=O)N1CCc2ccccc2C1)c1ccccc1,-23
7,O=C(OCn1nnc2ccccc2c1=O)c1cc(-c2ccccc2Cl)nc2ccccc12,12.8
8,CCC(=O)NC(NC(=S)Nc1ccc(S(N)(=O)=O)cc1)C(Cl)(Cl)Cl (stereo not drawn),-1.3
9,COc1ccccc1N1CCN(C(=O)CN2C(=O)C3CCCCC3C2=O)CC1 (stereo not drawn),22.7
10,CN(C)S(=O)(=O)c1cccc(C(=O)NCCNC(=O)c2cccc(S(=O)(=O)N(C)C)c2)c1,15.9
11,Cl.O=C(CCS(=O)(=O)c1ccccc1)N(CCCN1CCOCC1)c1nc2ccccc2s1,-14.1
12,Cc1ccc2c(c1)c1c(n2CC(O)CNC2CCCCC2)CCCC1.Cl (stereo not drawn),-37.4
13,COc1ccc(C)cc1S(=O)(=O)N1CCN(S(=O)(=O)c2cc(C(=O)O)ccc2C)CC1,3.86
14,Cc1ccc(NCc2nnc(SCCN3CCCCC3)n2CC2CCCO2)c(C)c1 (stereo not drawn),-58.5
15,Br.N=c1n(CC(=O)c2cccs2)c2ccccc2n1Cc1ccccc1,-48
16,CCCNC(=O)c1cc2ccccc2c(=O)o1,10.8
17,COC(=O)c1ccc(-c2ccco2)n1Cc1ccccc1Cl,-1.48
18,CCn1c(SCC(=O)NNC(=O)c2ccccc2)nnc1-c1ccncc1,-5.25
19,CCn1c(NCc2cc(OC)c(OC)c(OC)c2)nc2ccccc21.Cl,-25.3
20,CCCCCC(=O)Nc1c2c(nc3ccccc13)CCC2,-45.7
21,O=C(Nc1ccc(Cl)cn1)c1ccc(-c2ccc(Cl)c(Cl)c2)o1,10.1
22,COc1ccc(CNC(=O)C2COc3ccccc3O2)c(OC)c1 (stereo not drawn),-26.4

row,Compound,"hERG current change (%, negative = inhibition) at 10uM [%]"
1,Cl.c1ccc(OCCOCCN2CCc3ccccc3C2)cc1,-42.8
2,O=C(CN1CCN(c2ccc(F)cc2)CC1)Nc1ccc(S(=O)(=O)N2CCOCC2)cc1,0.845
3,Cc1nn(C)cc1CN(C)C(=O)c1ccc(OC2CCN(Cc3ccccn3)CC2)cc1,8.65
4,NCCCC[C@H]1CN=C(N)N1CCCCC1CCCCC1,-3.84
5,COCCn1cnc2c1c(=O)n(CC(=O)OCC(=O)NCCCc1ccccc1)c(=O)n2Cc1ccccc1,-57.9
6,CCOc1ccc(C2c3[nH]c4ccccc4c3C[C@H]3C(=O)N(C4CCN(Cc5ccccc5)CC4)CC(=O)N23)cc1OC (stereo partly drawn),-5.25
7,Cl.NS(=O)(=O)c1ccc(CCNCc2ccccc2OCc2ccc(F)cc2)cc1,-74.5
8,Cc1cccc(OCC(O)CN2C(C)(C)CC(O)CC2(C)C)c1C (stereo not drawn),-51.3
9,O=C(NCCc1ccccc1)C(=O)NCC(c1ccco1)N1CCOCC1 (stereo not drawn),23.8
10,Cc1cc(C)c2c(CN3CCN(Cc4ccc5c(c4)OCO5)CC3)cc(=O)oc2c1,-75.4
11,Cn1c(=O)c2c(=O)cc(NNC(=O)C(C)(C)C)[nH]c2n(C)c1=O,0.349
12,Cc1cccc(C(=O)NC(=S)NNC(=O)Cc2ccccc2)c1,3.66
13,COc1ccccc1NC(=O)c1cc2c(=O)n(C)c3ccccc3c2n1C,1.19
14,CC(=O)Nc1ccc(CN2CCCCCCC2)cc1,-4.11
15,CC(C)Cn1c(N)c(C(=O)COC(=O)c2ccc3ccccc3n2)c(=O)n(C)c1=O,-59.9
16,O=C(COC(=O)CCNS(=O)(=O)c1cccs1)Nc1cc(C(F)(F)F)ccc1Cl,-26.1
17,COC(=O)c1ccccc1NC(=O)CN1CCN(Cc2ccccc2)CC1,-74.5
18,CN1CCN(CC(=O)NC23CC4CC(CC(C4)C2)C3)CC1.Cl,4.19
19,O=[N+]([O-])c1ccc(S(=O)(=O)CC(CN2CCOCC2)N2CCOCC2)cc1 (stereo not drawn),-1.68
20,CSc1nnnn1CCn1nnnc1SC,10.1
21,COc1cccc(CCNCc2c(F)cccc2F)c1.O=C(O)C(=O)O,-15.1
22,Cc1ccccc1OCCn1c(CCNC(=O)C(C)C)nc2ccccc21,-6.24

row,Compound,"hERG current change (%, negative = inhibition) at 10uM [%]"
1,Cc1ccc2c(c1)N(C)/C(=C/c1cccc[n+]1CCO)S2.[I-],-9.09
2,COc1cc(OC)nc(NC2OC(=O)c3ccccc32)n1 (stereo not drawn),0.248
3,Cc1ccc2cc(CN(CC3CCCO3)C(=O)NC3CCCCC3)c(=O)[nH]c2c1C (stereo not drawn),-55.4
4,CCOC(=O)N1CCN(c2ccc(Cl)c(Cl)c2)CC1,-11.1
5,CN1CCC(Oc2ccccc2Sc2ccc(C(F)(F)F)cc2)CC1.O=C(O)C(=O)O,-63.2
6,Cc1ccc(NC(=O)C(C)Sc2nnc(-c3cccnc3)o2)cc1 (stereo not drawn),11.9
7,O=C1CC2(CCN(C(=O)c3c(F)cccc3F)CC2)Oc2ccccc21,-34.2
8,CN(C)N1C(N)=C(C#N)C(c2cccc(Cl)c2)C2=C1CCCC2=O (stereo not drawn),-26.2
9,O=C1c2ccccc2C(=O)N1CCc1csc(-c2cccc(F)c2)n1,-22.5
10,CCOc1ccc(NC(=S)NC(C)C(c2ccccc2)N2CCN(C)CC2)cc1 (stereo not drawn),-58.5
11,CCOc1ccc(C(=O)N2CCC(C(=O)c3ccc4c(c3)OCCO4)CC2)cc1,-75.7
12,O=[N+]([O-])c1ccc(-c2cc(-c3ccc(Cl)cc3)n[nH]2)cc1,-4.49
13,COc1cc2c(c(OC)c1OC)-c1c(cc(OC)c(OC)c1OC)C[C@](C)(O)[C@@H](C)C2,-73.7
14,CCC(C)NC(=O)c1ccccc1NC(=O)/C(=C/c1ccc(OC)cc1)c1ccccc1 (stereo not drawn),3.99
15,NC(=O)c1ccsc1NC(=O)CS(=O)(=O)c1ccccc1,-8.27
16,CCCOc1ccccc1N/C(=N/c1nc(C)cc(C)n1)NC(=O)COc1ccc(OC)cc1,-10
17,O=C(NCc1cccs1)C1CCN(S(=O)(=O)c2ccc(Br)s2)CC1,-14.8
18,COc1ccc(C2CC(c3ccccc3)Nc3nc(NC(=O)c4ccco4)nn32)cc1 (stereo not drawn),-64.4
19,CCOc1cc(N2CCOCC2)c(OCC)cc1NC(=O)C1=NN(c2cccc(C)c2)C(=O)CC1,-3.8
20,CCOC(=O)N1CCN(Cc2nc3cc(NC(=O)CC)ccc3n2CC)CC1,9.4
21,Cc1cc(C)c(C)c(S(=O)(=O)N2CCC(C(=O)NCC(c3ccccc3)N(C)C)CC2)c1C (stereo not drawn),-48.9
